Results as given in PubChem BioAssay (NCI).
Compounds without any hit were thinned out: in the full panel of roughly 83,000, 20% have a hit.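 Each cell line was grown in a 96-well plate and treated with one concentration of compound for 48 hours. Values below 10 were considered active.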 Calls of active or inactive are those of the source.

Tests used:
Experiment in all cases: NCI-60 one-dose screen, 48 h (100 = growth as untreated, 0 = no growth, -100 = all killed)
Conditions in all cases: 10 µM
NCI-H23 lung = tested on: NCI-H23 lung
NCI-H226 lung = tested on: NCI-H226 lung
HOP-62 NSCLC = tested on: HOP-62 NSCLC
NCI-H460 lung = tested on: NCI-H460 lung
HOP-92 NSCLC = tested on: HOP-92 NSCLC
NCI-H522 lung = tested on: NCI-H522 lung
A549/ATCC NSCLC = tested on: A549/ATCC NSCLC
786-0 renal = tested on: 786-0 renal
COLO 205 colon = tested on: COLO 205 colon

Measured: growth

COc1cc(-c2nn(-c3cccc(NC(=O)CN4CCOCC4)c3)cc2-c2cccnc2)ccc1Cl
inactive: NCI-H23 lung 90.9% | NCI-H226 lung 82.2% | HOP-62 NSCLC 98.9% | NCI-H460 lung 84% | HOP-92 NSCLC 50.4% | NCI-H522 lung 49.1% | A549/ATCC NSCLC 83.8% | 786-0 renal 94.6% | COLO 205 colon 88.3%

COc1cc(/C=C/c2cc(/C=C/c3ccc(O)c(OC)c3)[nH]c(=O)n2)ccc1O
inactive: NCI-H23 lung 62.8% | NCI-H226 lung 76.2% | HOP-62 NSCLC 70.8% | NCI-H460 lung 69.7% | HOP-92 NSCLC 33.7% | NCI-H522 lung 54.6% | A549/ATCC NSCLC 71.7% | 786-0 renal 82.6% | COLO 205 colon 51.8%

CCOC(=O)Cn1c(=O)c2sc3ncccc3c2n2nnc(-c3ccccc3)c12
inactive: NCI-H23 lung 100% | NCI-H226 lung 103% | HOP-62 NSCLC 95.4% | NCI-H460 lung 125% | HOP-92 NSCLC 71% | NCI-H522 lung 92.2% | A549/ATCC NSCLC 107% | 786-0 renal 99.9% | COLO 205 colon 104%

NC(CSC(c1ccccc1)(c1ccccc1)c1cccc2ccccc12)C(=O)O (stereo unspecified)
inactive: NCI-H23 lung 94.2% | NCI-H226 lung 96.6% | HOP-62 NSCLC 104% | NCI-H460 lung 98.8% | HOP-92 NSCLC 81.6% | NCI-H522 lung 104% | A549/ATCC NSCLC 92.7% | 786-0 renal 98.2% | COLO 205 colon 108%

COc1ccc(/C=C2\CCCC3=C2N=C2SC(C)=CN2C3c2ccc(OC)cc2)cc1 (stereo unspecified)
inactive: NCI-H23 lung 90.3% | NCI-H226 lung 94.1% | HOP-62 NSCLC 104% | NCI-H460 lung 104% | HOP-92 NSCLC 93.8% | NCI-H522 lung 89.6% | A549/ATCC NSCLC 90.7% | 786-0 renal 104% | COLO 205 colon 115%

COc1cccc(-c2nc3sccn3c2-c2cccc(S(C)(=O)=O)c2)c1
inactive: NCI-H23 lung 85.4% | NCI-H226 lung 90.1% | HOP-62 NSCLC 105% | NCI-H460 lung 106% | HOP-92 NSCLC 87.3% | NCI-H522 lung 102% | A549/ATCC NSCLC 102% | 786-0 renal 100% | COLO 205 colon 114%

COc1cccc(CNc2cccc3cn[nH]c23)c1O
inactive: NCI-H23 lung 94.9% | NCI-H226 lung 87.6% | HOP-62 NSCLC 95.3% | NCI-H460 lung 111% | HOP-92 NSCLC 72.3% | NCI-H522 lung 86.3% | A549/ATCC NSCLC 90.6% | 786-0 renal 105% | COLO 205 colon 110%

CN(C)CCN(Cc1ccccc1)c1ccc2ccccc2n1
inactive: NCI-H23 lung 97.6% | NCI-H226 lung 111% | HOP-62 NSCLC 88.4% | NCI-H460 lung 96.9% | HOP-92 NSCLC 75.6% | NCI-H522 lung 96.7% | A549/ATCC NSCLC 95.6% | 786-0 renal 93.9% | COLO 205 colon 89.5%

C=CCn1c(SCC(=O)Nc2ccc(C(=O)/C=C/c3ccc(OC)cc3)cc2)nnc1-c1ccc(OC)c(OC)c1
inactive: NCI-H23 lung 89.3% | NCI-H226 lung 82.7% | HOP-62 NSCLC 92.6% | NCI-H460 lung 91.7% | HOP-92 NSCLC 83.2% | NCI-H522 lung 65.6% | A549/ATCC NSCLC 85.8% | 786-0 renal 79.9% | COLO 205 colon 114%

CN(C)CCOc1ccccc1NC1=C(Cl)C(=O)C(Nc2ccccc2OCCN(C)C)=C(Cl)C1=O
inactive: NCI-H23 lung 64.1% | NCI-H226 lung 93.9% | HOP-62 NSCLC 110% | NCI-H460 lung 99.2% | HOP-92 NSCLC 59.9% | A549/ATCC NSCLC 84.7% | 786-0 renal 74.8%
active: NCI-H522 lung -53.3% | COLO 205 colon -62%

C=CCn1c(SCC(=O)Nc2ccc(C(=O)/C=C/c3ccc(Cl)cc3)cc2)nnc1-c1cc(-c2ccccc2)nc2ccccc12
inactive: NCI-H23 lung 66.3% | NCI-H226 lung 73.6% | HOP-62 NSCLC 86.1% | NCI-H460 lung 98.6% | HOP-92 NSCLC 91.5% | NCI-H522 lung 60.5% | A549/ATCC NSCLC 89.7% | 786-0 renal 86.7% | COLO 205 colon 99.5%

COc1cc(/C=C2\CCCC3=C2NC(N)=NC3c2cc(OC)c(OC)c(OC)c2)cc(OC)c1OC (stereo unspecified)
inactive: NCI-H23 lung 11.6% | HOP-62 NSCLC 17.8%
active: NCI-H226 lung -61% | NCI-H460 lung -42.6% | HOP-92 NSCLC -1% | NCI-H522 lung -38% | A549/ATCC NSCLC -28.4% | 786-0 renal -20.1% | COLO 205 colon -0.149%

COC1OC(COS(=O)OC)C(O)C(O)C1OS(=O)OC (stereo unspecified)
inactive: NCI-H23 lung 101% | NCI-H226 lung 95.7% | HOP-62 NSCLC 104% | NCI-H460 lung 101% | HOP-92 NSCLC 108% | NCI-H522 lung 98.5% | A549/ATCC NSCLC 103% | 786-0 renal 106% | COLO 205 colon 110%

COc1cc(C(=O)n2nc(-c3cc(OC)c(OC)c(OC)c3)nc2N)cc(OC)c1OC
inactive: NCI-H23 lung 92.9% | NCI-H226 lung 98.7% | HOP-62 NSCLC 85.8% | NCI-H460 lung 103% | HOP-92 NSCLC 82% | NCI-H522 lung 82.1% | A549/ATCC NSCLC 98.5% | 786-0 renal 96.6% | COLO 205 colon 99.4%
